# B2AR arrestin – beta2AR (human) beta-arrestin recruitment activity; beta-arrestin recruitment to beta2AR, cell-based reporter; AID 492947; Potency, µM (top dose mostly 46.1 µM), inactives show at the highest dose activation, usual class: activators; 330,000 tested, 0.02% active; P07550;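 further: potency means the concentration at half of the fitted maximal effect; 0% = DMSO controls and full agonism = EC100 isoproterenol or metaproterenol; nearly all actives have a fitted effect of over 65% in size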
# Target sequence (P07550 whole entry, looked up): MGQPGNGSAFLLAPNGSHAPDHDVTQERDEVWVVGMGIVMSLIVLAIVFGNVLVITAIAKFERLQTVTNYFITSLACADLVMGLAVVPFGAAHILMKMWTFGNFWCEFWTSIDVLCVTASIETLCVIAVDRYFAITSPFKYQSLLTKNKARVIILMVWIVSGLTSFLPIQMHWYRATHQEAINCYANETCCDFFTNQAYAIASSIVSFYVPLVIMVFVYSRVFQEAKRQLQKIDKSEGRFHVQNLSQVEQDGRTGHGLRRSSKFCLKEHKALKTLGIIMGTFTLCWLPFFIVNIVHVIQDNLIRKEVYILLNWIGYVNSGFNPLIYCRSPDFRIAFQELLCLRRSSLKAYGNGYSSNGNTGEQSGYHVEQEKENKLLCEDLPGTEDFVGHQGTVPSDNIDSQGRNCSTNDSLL
# uPA surface inh – cell surface uPA generation inhibition; cell surface uPA generation assay, qHTS; Potency, µM (doses to about 38.3 µM), inactives show top-dose activity change, negative = inhibition, hits mostly inhibitors; 330,000 tested, 0.31% active; active means well fitted inhibition curve with a large enough effect; inconclusive means small, poorly fitted or top-dose-only effect; inactive means no such curve, though single readings can be large or run the other way; tested in mouse RAW 264.7 cells; further: potency means the concentration at half of the fitted maximal effect; on the % scale 0 is the no-effect control and ±100 the full control effect; nearly all actives have a fitted effect of over 55% in size
# Mito fusion yeast – inhibitors of mitochondrial division or activators of mitochondrial fusion; S. cerevisiae fusion-defective mutant growth rescue, CellTiterGlo 48 h; Potency, µM (titrated, usually from 46.1 µM), inactives show at the highest dose growth rescue (activation), most hits filed as activators; 320,000 tested, 0.23% active; AID 485298; further: potency means the concentration at half of the fitted maximal effect; % of control where 0% means no effect; nearly all actives have a fitted effect of over 45% in size
#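 Temperature-sensitive fusion-defective S. cerevisiae (e.g. fzo1-1, mgm1-5) were grown with compound in YPEG medium (3% ethanol, 3% glycerol) for 48 hours at 37C. Growth rescue was measured as viability by CellTiterGlo luminescence after 10 minutes at ambient.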
# ClpP mod – qHTS Assay for Activators of ClpP | ATP-dependent Clp protease proteolytic subunit (Bacillus subtilis (strain 168)), P80244 | purified B. subtilis ClpP, FRET peptide cleavage, 20 min | Potency, µM (titrated, usually from 57.5 µM), without a hit: at the top dose activity change, negative = active | 340,000 tested, 1.9% active | AID 651965, 2013; active means well fitted falling curve with a large enough effect; inconclusive means small, poorly fitted or top-dose-only effect; inactive means no such curve, though single readings can be large or run the other way; further: potency means the concentration at half of the fitted maximal effect; the source files actives as falling curves though it sought activators and does not explain the sign; nearly all actives have a fitted effect of over 65% in size
# Target sequence (P80244 whole entry, looked up): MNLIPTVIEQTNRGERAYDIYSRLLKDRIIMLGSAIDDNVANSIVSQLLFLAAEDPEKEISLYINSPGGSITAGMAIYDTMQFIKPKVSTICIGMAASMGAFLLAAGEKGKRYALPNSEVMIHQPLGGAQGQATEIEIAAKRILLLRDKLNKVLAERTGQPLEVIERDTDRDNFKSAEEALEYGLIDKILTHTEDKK
#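 Buffer: 100 mM Tris/HCl pH8, 100 mM KCl, 0.05% low protease BSA, 2.5% glycerol, 0.01% Tween-20. ClpP 10 microg/mL final; 20 min RT; delta FRET normalized to ADEP and DMSO controls.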
# p53 reactivator – re-activators of mutant p53; Potency, µM (titrated, usually from 92.2 µM), without a hit: at the top dose activity change, positive = activation, hits mostly activators; AID 504706; H1299 p53-A138V BP100-luciferase reporter, luminescence, 24 h; 320,000 tested, 0.063% active; further: potency means the concentration at half of the fitted maximal effect; % of control where 0% means no effect; nearly all actives have a fitted effect of over 45% in size
#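 H1299 (p53-null), stable ts p53-A138V + BP100-Luc; 1000 cells/well, Opti-MEM/10% FBS; cpd 4 pt, 1:5; 24 h, 37 deg C, 5% CO2; detection reagent 10 min RT; luminescence.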
# Giardia kill – kills Giardia lamblia; Giardia lamblia trophozoite viability; activity change, % at 7.66 µM, hits read low; 340,000 tested, 0.15% active; AID 540267; in the data active means activity change below about -80%; inconclusive means between about -30% and that limit;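 further: parasites exposed to compound for two days anaerobically before the ATP read; on the % scale 0 is the no-effect control and ±100 the full control effect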
#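 Compounds were tested on trophozoites seeded at 100 cells/well and held 48 hrs at 37 deg C anaerobically. An ATP-based luminescent kit measured the remaining live cells.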
# Starred values were filed as active, the others as inactive; ? = inconclusive; · = no result shown. This is a sample that favours compounds with a hit; in the whole collection about 2.1% have one here. Unless noted, the call rests on the fitted dose curve; in most records, active means well fitted curve in the direction sought with a large enough effect; inconclusive means small, poorly fitted or top-dose-only effect, or another doubt; inactive means no such curve, though single readings can be large; an effect the other way counts as inactive or inconclusive.
SMILES,B2AR arrestin,uPA surface inh,Mito fusion yeast,ClpP mod,p53 reactivator,Giardia kill
COc1cccc(OC)c1C(=O)Nc1ccc(-c2nc3ncccc3o2)cc1,·,·,·,28.2µM*,·,·
COc1ccc(-n2cccc2/C=C2/NC(=O)N(c3cccc(Cl)c3)C2=O)cc1,0.1%,-1.4%,-6.5%,25.1µM*,1.8%,6.4
CC1CCN(c2nc3c(S(=O)(=O)c4cccc(Cl)c4)nnn3c3ccsc23)CC1,·,·,·,22.4µM*,·,·
COc1ccc(NC(=O)c2ccc3c(c2)CCN3S(=O)(=O)c2ccc(C)cc2)cc1Cl,·,·,·,-27.5%,·,·
Cc1csc(NC(=O)CSc2nc3[nH]c(=O)cc(O)c3s2)n1,·,-1.4%,·,·,·,-87.1*
O=C(Nc1cccc(Cl)c1)C1CCN(S(=O)(=O)Cc2ccccc2)CC1,·,·,·,0.7%,·,·
Cc1ccc(NC(=O)c2oc3ccc(S(=O)(=O)N4CCCCCC4)cc3c2C)c(C)c1,·,·,·,4.9%,·,·
CCn1c(/C=C/c2ccccc2)nc2ccccc21,0.1%,?,-11.9%,14.1µM*,21.1%,?
COC(=O)CNC(=O)C1CCN(c2nc(C)cc(C)n2)CC1,-0.6%,·,-0.3%,31.6µM*,-10.6%,-6.7
Ic1ccc(Nc2nc(NCCN3CCOCC3)nc(N3CCOCC3)n2)cc1,·,·,·,1.2%,·,·
Cc1cccn2c(=O)c(C(=O)NCCc3ccccc3)cnc12,·,·,·,4.1%,·,·
Cn1c(-c2ccccc2)c(CCO)c2ccccc21,-0.5%,3.0%,23.0%,28.2µM*,-1.2%,28.4
Cc1cc(N)n2nc(-c3ccccc3)cc2n1,-0.1%,-13.6%,6.0%,28.2µM*,?,?
CC(C)(C)c1nn2cnnc2n(/N=C/c2ccc(O)cc2)c1=O,-0.6%,0.3%,-9.1%,7.08µM*,-0.6%,-13.9
CCCN(C(=O)C1CCN(S(=O)(=O)c2ccc(OC)c(OC)c2)CC1)C1CCS(=O)(=O)C1 (centres undefined),0.2%,-0.4%,-3.0%,14.1µM*,6.2%,-10.8
CCCCNC(=O)Cn1c(=O)n(C)c2ccccc21,-0.1%,1.7%,-5.8%,0.7%,-10.1%,-0.6
CC1(C)Cc2c(C#N)c(NCCc3ccccc3)nc(-c3ccco3)c2CO1,-0.1%,1.6%,0.9%,28.2µM*,-0.1%,1.4
CCOC(=O)C1CCN(Cc2c(O)ccc3ccccc23)CC1,-0.2%,·,0.5%,28.2µM*,18.4%,-10.4
CCc1cc2c(=O)c(-c3cscn3)coc2c(CN(C)C)c1O,-0.3%,0.1%,-5.1%,15.8µM*,7.5%,-1.4
COc1ccc(-c2ccc3c(N)c(C(=O)NCc4ccc(C)cc4)sc3n2)cc1,·,·,·,11.2µM*,·,·
CC(NC(=O)C1=CC=CN2CCS(=O)(=O)N=C12)c1ccc(Cl)cc1Cl (centres undefined),-0.1%,-0.2%,-8.1%,25.1µM*,-6.2%,-16.0
Cc1ccc2c(c1)c(N=NC(N)=S)c(O)n2Cc1ccccc1,-0.6%,-2.7%,-2.1%,25.1µM*,3.2%,-10.8
CN(C)c1ccc(/C=N/N=C2/NC(=O)/C(=C/c3ccc([N+](=O)[O-])cc3)S2)cc1,-0.2%,-5.8%,-3.5%,-5.0%,-1.7%,-92.6*
O=C1c2ccccc2NC(c2ccccn2)N1c1ccccc1F (centres undefined),-0.5%,·,-1.2%,31.6µM*,3.2%,-17.3
COc1ccc(-c2nc3ccccn3c2NCc2ccc3c(c2)OCO3)cc1,0.4%,0.2%,-1.3%,?,22.2%,5.7
SMILES,B2AR arrestin,uPA surface inh,Mito fusion yeast,ClpP mod,p53 reactivator,Giardia kill
Cc1ccc2c(c1)c1c(n2C)C(C(N)=O)CCC1 (centres undefined),-0.2%,-2.1%,-13.1%,?,?,11.7
COc1ccc(C2C3=C(CCCC3=O)Nc3c(-c4ccccc4)c(C)nn32)cc1 (centres undefined),-0.8%,-2.4%,-1.7%,?,-9.7%,6.9
CC(C)(C)C(=O)Nc1ccc(NC(=O)c2ccco2)nc1,-0.3%,-15.8%,-0.6%,0.2%,-15.3%,-94.0*
O=C1Nc2ccccc2-n2nnnc2C1N1CCN(C(=O)C2CCCO2)CC1 (centres undefined),·,·,·,-3.6%,·,·
Cc1ccc(-c2nc3ccccn3c2C=O)cc1,4.4%,?,14.9%,-7.3%,7.3%,-23.2
O=C1c2ccccc2NC2(CCCCC2)N1c1ccc(O)cc1,-0.7%,-7.6%,-8.1%,?,11.6%,-5.3
CCCN(CCC)C(=O)c1cc2c(=O)n3cccc(C)c3nc2n1C,·,·,·,4.5%,·,·
O=C(COc1ccccc1C(=O)Nc1cccc(F)c1)Nc1ccc(Br)cc1,·,·,·,-4.2%,·,·
CCOC(=O)C1(C)C=C(Nc2ccc(NC(C)=O)cc2)C(=O)N1c1ccc(NC(C)=O)cc1 (centres undefined),0.1%,2.9%,1.3%,25.1µM*,-5.0%,-2.2
Cc1cccc(NC(=O)CSc2nc(C)cc(C)c2C(=O)Nc2ccc(Cl)cc2)c1,·,·,·,7.7%,·,·
CC1(c2ccncc2)Nc2ccccc2-c2nc3ccccc3n21 (centres undefined),-0.3%,-7.3%,0.6%,28.2µM*,6.4%,-17.3
CC1(c2ccc3c(c2)OCO3)NC(=O)N(CC(=O)Nc2ccccc2[N+](=O)[O-])C1=O (centres undefined),1.2%,9.6%,4.6%,1.3%,-1.8%,7.1
COC(=O)C1=C(C)NC2=C(C(=O)CC(C)(C)C2)C1c1cn(Cc2ccc(Br)cc2)nc1-c1ccccc1 (centres undefined),-0.2%,3.3%,-13.3%,31.6µM*,-5.2%,-4.6
COc1cccc(-c2ccc3c(N)c(C(=O)NCc4ccc(Cl)cc4)sc3n2)c1,·,·,·,-7.2%,·,·
O=C(Nc1ccccc1Cl)C1CCCN(S(=O)(=O)c2cccc3cccnc23)C1 (centres undefined),-1.2%,-20.0%,2.2%,-3.3%,-7.2%,39.2
C=C1C=C(C)n2ncc(C(=O)Nc3cccc(C(=O)Nc4cccc(C(F)(F)F)c4)c3)c2N1,·,·,·,-11.2%,·,·
CC(C)(C)n1nnnc1C(c1cc2cc3c(cc2[nH]c1=O)OCCO3)N1CCSCC1 (centres undefined),0.3%,-15.9%,0.7%,25.1µM*,-12.1%,4.0
Cc1ccc(C(=O)Nc2c(C)cc(-c3ccc(Cl)cc3)oc2=O)cc1,-0.7%,-7.7%,7.2%,14.1µM*,-4.6%,4.1
Cc1c(Cl)cccc1-n1ncc(C(=O)NC2CCCC2)c1C1CCN(C(=O)OC(C)(C)C)CC1,·,·,·,0.8%,·,·
Cc1ccc(CN2C(=O)c3ccccc3NC2c2ccccn2)cc1 (centres undefined),0.6%,1.3%,6.1%,·,-4.1%,-0.6
COC(=O)c1ccccc1NC(=O)c1cnn2c1NC(=C1CC1)C=C2C(F)F,·,·,·,-21.5%,·,·
COc1ccc(OC)c(/C=N/NC(=O)CC2C(=O)NN=C2C)c1 (centres undefined),-0.1%,-1.9%,-1.6%,28.2µM*,-20.5%,?
